HGIII-sPLA2 inh: Inhibits HGIII-sPLA2 liposome hydrolysis, primary screen. Q9NZ20. QFRET BODIPY PC-A2 liposome hydrolysis, fluorescence. inhibition, % at 12.2 µM. 370,000 compounds, 0.56% hits. AID 743126;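 active means inhibition above mean plus 3 SD of compounds lying within the high and low control bounds, cut at about 19% in these data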
ADAM10 inh: ADAM10 inhibition, QFRET primary screen; recombinant ADAM10, EDANS/DABCYL FRET peptide cleavage, 3 h; inhibition, % at 7 µM; 370,000 compounds, 0.62% hits; AID 720582;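 active means inhibition above a per-campaign cutoff equal to the mean of compounds falling between control-based bounds plus 3 SD, cut at about 20% in these data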
ADAM17 inh: ADAM17 inhibition, QFRET primary screen | 370,000 compounds, 0.83% hits | recombinant ADAM17, EDANS/DABCYL FRET peptide cleavage | AID 720648 | inhibition, % at 6.95 µM | P78536;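 active means inhibition above the mean of compounds lying between control limits plus 3 SD, set per campaign, cut at about 8.5% in these data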
Target sequence (P78536 215-824 limits assumed): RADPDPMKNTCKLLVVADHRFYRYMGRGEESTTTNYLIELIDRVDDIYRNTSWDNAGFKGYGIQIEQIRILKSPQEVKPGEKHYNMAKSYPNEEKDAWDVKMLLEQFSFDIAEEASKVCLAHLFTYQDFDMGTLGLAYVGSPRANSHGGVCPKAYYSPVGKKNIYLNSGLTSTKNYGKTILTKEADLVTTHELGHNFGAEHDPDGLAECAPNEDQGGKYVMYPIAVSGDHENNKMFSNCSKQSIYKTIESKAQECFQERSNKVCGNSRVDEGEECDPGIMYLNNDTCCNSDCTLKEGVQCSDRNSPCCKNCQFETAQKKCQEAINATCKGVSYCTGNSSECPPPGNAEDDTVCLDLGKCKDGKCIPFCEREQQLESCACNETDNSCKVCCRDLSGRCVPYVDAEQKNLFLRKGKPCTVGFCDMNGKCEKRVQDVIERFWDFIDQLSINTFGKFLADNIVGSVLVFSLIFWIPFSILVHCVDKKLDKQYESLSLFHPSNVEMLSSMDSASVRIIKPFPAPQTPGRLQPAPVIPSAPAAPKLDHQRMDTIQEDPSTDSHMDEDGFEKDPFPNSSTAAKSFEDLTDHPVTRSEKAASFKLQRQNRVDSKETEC
CendR NRP1 mod: modulators of CendR peptide binding to human neuropilin-1 | FAM-RPARPAR peptide binding to NRP-1, fluorescence polarization | inhibition, % at 25 µM | 360,000 compounds, 0.85% hits;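 active means inhibition or corrected inhibition above about 18%, plus a signal ratio from 0.5 to 1.5, limit read from the data, passing the limit was not always enough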
proKLK7 act: activates the human kallikrein-7 zymogen | purified proKLK7, EDANS-DABCYL substrate fluorescence; 100% is mature enzyme control, 0% vehicle | P49862 | AID 652039 | 370,000 compounds, 0.9% hits | activation, % at 7 µM;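 active means activation above the mean of all tested compounds plus 3 SD, computed per campaign excluding outliers beyond control limits, cut at about 13% in these data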
KLK7 act conf: confirmation of human kallikrein-7 zymogen activators. shares compounds with proKLK7 act. purified proKLK7, EDANS-DABCYL substrate fluorescence; scaled: vehicle 0, mature enzyme 100. activation, % at 7 µM. 3,200 compounds, 68% hits;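 active means activation, as change over the incubation, above the mean of all tested compounds plus 3 SD, cut at about 13% in these data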
EDANS interfere: fluorescence interference counter-screen for KLK7 activators; shares compounds with proKLK7 act; EDANS-DABCYL substrate fluorescence interference, no enzyme, 4 h; solvent 0%, active enzyme control 100%; activation, % at 7 µM; 3,200 compounds, 80% hits;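 active means activation above the all-compound mean plus 3 SD, ignoring values outside control-based bounds, cut at about 4.8% in these data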;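 further: value is the 4 h activation minus the activation read at time zero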
EDANS interf: EDANS fluorescence interference in dose response, no enzyme. 250 compounds, 20% hits. EDANS-DABCYL peptide fluorescence interference. EC50, µM. shares compounds with proKLK7 act;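 active means compounds that raise the fluorescence signal in this interference counterscreen, with EC50 at or below 10 µM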;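 further: intact quenched peptide substrate alone read at 355 nm excitation and 520 nm emission; signal is fluorescence gain from T0 to T4 after four hours at room temperature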
Large screens that a line does not name were inactive (follow-up assays come after a bar, where shown). Only some compounds are listed: those with a hit (about 3.4% of all), similar ones and a draw of the others.

CCCn1c(CCC(=O)O)ccc1-c1cccs1	none
O=C1/C(=C/c2ccco2)Oc2c1ccc(O)c2CN1CCCCC1	proKLK7 act 14 | KLK7 act conf 67 | EDANS interfere 73
N#Cc1cc(C(=O)c2ccccc2O)cn(-c2nccs2)c1=O	proKLK7 act 13 | KLK7 act conf 25 | EDANS interfere 23
COc1ccc(CCNC(=O)COC(=O)c2ccco2)cc1OC	none
CN(C)S(=O)(=O)c1cccc(NC(=S)N/N=C/c2cccc(O)c2)c1	none
CC1Nc2nc(N(C)C)[nH]c(=O)c2NC1C (stereo not given)	proKLK7 act 19.3 | KLK7 act conf inactive | EDANS interfere 17.6
CC1(C)CC(=O)C2=C(C1)OC(N)=C(C#N)C2c1ccccc1[N+](=O)[O-] (stereo not given)	CendR NRP1 mod 35.9, proKLK7 act 17.1 | KLK7 act conf inactive | EDANS interfere 13.3
COc1ccc(-c2nc(-c3ccccc3)c(-c3cc([N+](=O)[O-])ccc3C)[nH]2)cc1OC	none
Cc1ccc(NS(=O)(=O)c2cc(C(=O)Nc3cccc([N+](=O)[O-])c3)ccc2C)cc1	none
Nc1ccc(S(=O)(=O)O)cn1	none
COc1ccccc1NC(=O)c1cc2c(s1)-c1ccccc1S(=O)(=O)C2	proKLK7 act 15 | KLK7 act conf inactive | EDANS interfere inactive
CN[C@H]1C[C@H]2c3[nH]c4cccc(-c5cccc(C)c5)c4c3CCN2C(=O)[C@H]1[C@H](C)O	none (no result: CendR NRP1 mod)
COC(=O)[C@]12C[C@H](CC(=O)NCCCCc3ccccc3)C(=O)N(Cc3ccco3)C1=C[C@H](C(C)C)O[C@@H]2C1CC1	none (no result: CendR NRP1 mod)
O=C(Nc1ccc(NC(=O)c2ccccc2O)cc1)Nc1ccc(F)cc1F	proKLK7 act 31 | KLK7 act conf 16 | EDANS interfere 10 | EDANS interf 9.7
Cc1ccc2c(c1)c1c3n2CCN(CC(N)=O)C3CCC1 (stereo not given)	none
COc1ccc(-c2cc(C(F)(F)F)nc(SCC(=O)N3CC(C)OC(C)C3)n2)cc1OC (stereo not given)	none
N#Cc1cc(-c2ccccc2)c[nH]c1=O	proKLK7 act 20 | KLK7 act conf inactive | EDANS interfere 10
COc1cc2cc(C(=O)NCCc3c[nH]c4ccccc34)c(N)nc2cc1OC	none
COc1ccc(CN(CCN2CCOCC2)C(=O)c2cc(F)cc(F)c2)cc1OC	none (no result: CendR NRP1 mod)
Cc1cc(NCCCO)n2c(nc3ccccc32)c1C#N	proKLK7 act 15 | KLK7 act conf 51 | EDANS interfere 70
Cc1c(C(=O)NCc2ccc(F)cc2)sc(=O)n1Cc1ccc(Cl)c(Cl)c1	none
Cc1ccc(NC(=S)NNC(=O)Cn2nc([N+](=O)[O-])cc2C)cc1	none (no result: HGIII-sPLA2 inh, ADAM10 inh, ADAM17 inh, proKLK7 act)
Cc1cc(/C=C(\C#N)C(=O)Nc2ccccc2F)c(C)[nH]1	proKLK7 act 32.3 | KLK7 act conf inactive | EDANS interfere 6.9
CCN(CC)c1c2c(nc3ncnn13)CCCC2	none (no result: CendR NRP1 mod)
CCc1cc(=O)oc2cc(OC(=O)CN3C(=O)NC4(CCCC4)C3=O)ccc12	proKLK7 act 97.0 | KLK7 act conf 59.8 | EDANS interfere 67.7
COc1ccc(-c2cc(C(=O)OCC(=O)N3CCCC3)c3ccccc3n2)cc1	proKLK7 act 17 | KLK7 act conf inactive | EDANS interfere inactive
COc1ccc2[nH]c(=O)c(C(=O)O)cc2c1	proKLK7 act 19 | KLK7 act conf inactive | EDANS interfere 21
CN1C(=O)c2cccc3c(S(=O)(=O)N(C)C)ccc1c23	proKLK7 act 49 | KLK7 act conf 66 | EDANS interfere 73
Cc1ccc(-n2c(SCC(=O)c3ccc(Br)cc3)nnc2-c2ccncc2)cc1	none (no result: CendR NRP1 mod)
CCCCc1cc(=O)oc2cc(C)cc(OCC(=O)N3CCC(C(=O)O)CC3)c12	proKLK7 act 17 | KLK7 act conf 25 | EDANS interfere 18 | EDANS interf inactive
CC(C)C[C@H](NC(=O)c1nccs1)C(=O)N1CCC[C@H]1C(=O)NCc1ccccc1	none (no result: CendR NRP1 mod)
CC[C@H](CCCc1ccc(F)cc1)CN(Cc1ccc(OC)cc1)S(=O)(=O)c1ccc(C)cc1	none (no result: CendR NRP1 mod)
CN1CCCN(C(=O)C2CCN(c3ncnc4c3sc3cccc(F)c34)CC2)CC1	none (no result: CendR NRP1 mod)
CN(C)C=Nc1ncc2c3ccccc3n(CCN(C)C)c2c1C#N	none
Clc1ccc2nc(CNc3nc(N4CCOCC4)nc4c3ncn4-c3ccsc3)[nH]c2c1	none (no result: CendR NRP1 mod, proKLK7 act)
COc1cc(C=Nc2ccccc2C(=O)Nc2ccccc2)cc(OC)c1OC	proKLK7 act 18.7 | KLK7 act conf 17.9 | EDANS interfere 22.4
COc1ccc(-c2cc(C(=O)NCCCN3CCCC3=O)c3ccccc3n2)cc1	proKLK7 act 34.6 | KLK7 act conf 29.1 | EDANS interfere 31.3
CCN1CC=C2C(C#N)=C(N)C(C#N)(C#N)C(CCc3ccccc3)C2C1 (stereo not given)	proKLK7 act 30 | KLK7 act conf 15 | EDANS interfere 16
COc1ccc(CNC(=O)CCNS(=O)(=O)c2ccc3[nH]c(=O)oc3c2)cc1	none (no result: CendR NRP1 mod)
O=C(COC(=O)c1ncc(Cl)c(Cl)c1Cl)Nc1ccccc1OC(F)F	none
COc1ccc(-c2cc(C(=O)N3CCCC3)c3ccccc3n2)cc1	proKLK7 act 22 | KLK7 act conf inactive | EDANS interfere inactive
CC(C)C[C@@H]1COc2cccc(NCCO)c2S(=O)(=O)N1	none (no result: CendR NRP1 mod)
N#Cc1cc(C(=O)c2cc(F)ccc2O)cn(-c2nccs2)c1=O	proKLK7 act 25 | KLK7 act conf 42 | EDANS interfere 46
CCc1cc2c(=O)c(Oc3ccccc3)c(C)oc2cc1O	proKLK7 act 55 | KLK7 act conf 65 | EDANS interfere 78
CC1=C(C#N)C(C)C2=C(CC(C)(C)CC2=O)N1 (stereo not given)	proKLK7 act 16 | KLK7 act conf 39 | EDANS interfere 40
N#CC1=C(N)C(C#N)(C#N)[C@H](c2ccoc2)[C@H]2CN(Cc3ccccc3)CC=C12	proKLK7 act 13 | KLK7 act conf inactive | EDANS interfere inactive
COc1ccc(Cn2ccc3ccc(-c4ccc5ccn(Cc6ccc(OC)cc6)c5c4)cc32)cc1	none (no result: CendR NRP1 mod)
CCOC(=O)C1CCN(C(=O)Nc2ccc3snnc3c2)CC1	none
COc1cccc(N2CC(=O)N(NC(=O)c3sc4nc(C)cc(C)c4c3N)CC2=O)c1	proKLK7 act 56 | KLK7 act conf 16 | EDANS interfere 22
Cn1c(C(=O)NCC2CCCO2)cc2c(=O)n3ccccc3nc21 (stereo not given)	proKLK7 act 59 | KLK7 act conf 68 | EDANS interfere 73
Cc1[nH]ccc(=O)c1OCc1c(Cl)cccc1Cl	none
O=C1C2C(c3ccccc3)=NN(c3ccccc3)C2C(=O)N1c1ccccc1 (stereo not given)	proKLK7 act 14 | KLK7 act conf 13 | EDANS interfere 18

Screening results deposited in PubChem by several laboratories.
